Experiment in all cases: NCI-60 one-dose screen, 48 h (100 = growth as untreated, 0 = no growth, -100 = all killed)
Conditions in all cases: 10 µM unless noted

Test [1] concerns HCT-15 colon.
The test system of test [2] is HT29 colon.
Test [3] has as its system SNB-75 CNS.
Test [4] concerns SNB-19 CNS.
In test [5] the test system is PC-3 prostate.
The subject of test [6] is SK-MEL-5 melanoma.
Test [7] relates to UACC-62 melanoma.
Test [8] relates to LOX IMVI melanoma.
Test [9] deals with SK-MEL-28 melanoma.
Test [10] has as its system SK-MEL-2 melanoma.
The test system of test [11] is SN12C renal.
The subject of test [12] is UO-31 renal.
Test [13] deals with TK-10 renal.
In test [14] the test system is ACHN renal.
In test [15] the test system is CAKI-1 renal.
Test [16] concerns A498 renal.
Test [17] concerns MOLT-4 leukemia.
The subject of test [18] is EKVX NSCLC.
Test [19] has as its system CCRF-CEM leukemia.

The structures appear in SMILES notation. Compounds without any hit were thinned out: in the full panel of roughly 83,000, 20% have a hit.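 Compound tested at a single concentration for 48 hours in 96-well plates; a percent growth value below 10 was scored as active.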 Values without a mark were called inactive. Active and inactive are the calls of the source.

Regarding `COc1c(Br)cc(C(c2cc(Br)c(OC)c(Br)c2)c2ccccc2C(=O)O)cc1Br`, the growth is 115% in [1]; 100% in test [2]; 76.7% in test [3]; 95.9% in test [4]; 89.9% in test [5]; 100% in [6]. The growth in test [7] was 97.9%; in [8], 96.6%; in [9], 112%; in test [10] it was 114%; in test [11], 96%; in test [12], 68.9%. The growth in test [13] was 106%; in [14] it was 91.2%; in [15], 91.6%; in test [16] it was 107%; in [17] it was 89.4%.
For `O=C1c2cccc(NCCN=Cc3ccccc3O)c2C(=O)c2c(NCCN=Cc3ccccc3O)cccc21`, the growth in test [1] was 38.7%; in test [2] it was -4.87% (active); in test [3] it was 29.3%; in test [4] it was 14.3%; in test [5], 10.2%; in [6] it was 52.7%. In addition, the growth in test [7] is 81.5%; in [8] it was -3.1% (active); in [9], 50.2%; in test [10], 46.5%; in [18], 39.8%; in test [11] it was 44.5%. Besides, the growth in [12] was -4.5% (active); in test [14], 15.4%; in test [15], 27.6%; in [19] it was 3.44% (active); in [17], 15%.
Turning to `O=C(/C=C/c1ccc(C(F)(F)F)cc1)c1ccc(Nc2nc(NCCO)nc(NCCO)n2)cc1`, the growth in test [1] is 45.5%; in test [2] it was 5.46% (active); in test [3] it was 55.8%; in [4], 56.7%; in test [5], 48.7%; in [6] it was 76.5%. Besides, the growth was 79.1% in test [7]; -44.2% (active) in [8]; 94.9% in test [9]; 79.5% in [18]; 65.7% in [11]; 44.2% in test [12]. The growth in test [13] is 54.8%; in [14], 83.7%; in [16] it was 82.1%; in [19], 7.48% (active); in [17], 34.5%.
With `CC(=O)c1nn(-c2ccccc2)c(=Nc2ccccc2)cc1C`, the growth was 93.9% in [1]; 95.5% in test [2]; 76.2% in [3]; 92.4% in test [4]; 80.3% in [5]; 98.9% in test [6]. For the same compound, the growth in test [7] was 94.8%; in test [8], 98.4%; in test [9], 109%; in test [10] it was 114%; in test [11], 97.7%; in [12], 86.2%. For the same compound, the growth in test [13] is 104%; in test [14], 86.7%; in test [15], 99.1%; in test [16] it was 103%.
As to `Cc1ccc(-c2c3c(N)nc(-c4ccncc4)nc3nc3c2c(C)nn3-c2ccccc2)cc1`, the growth in test [1] was 45%; in [2], 21.8%; in [3] it was 22.5%; in test [4] it was 88.4%; in test [5] it was 62.8%; in [6] it was 55.3%. Moreover, the growth in test [7] is 58.3%; in test [8], 8.73% (active); in test [9] it was 30.4%; in test [10] it was -7.11% (active); in test [11], 26.8%; in test [12], 93.4%. The growth is 12.3% in test [13]; 53.2% in [14]; 72.5% in test [15]; 82.7% in test [16]; 65.3% in test [17].
As for `CCCCCCCCCCCCC1CCCC(C)C1` (stereo unspecified), the growth in [1] was 97.5%; in test [2] it was 101%; in test [3] it was 64.8%; in [4], 104%; in test [5] it was 88.8%; in test [6], 101%. Moreover, the growth in [7] was 102%; in [8] it was 99.7%; in test [9], 88.9%; in [10] it was 94.9%; in test [11], 106%; in [12], 87.9%. The growth in test [13] was 94.2%; in test [14], 95.5%; in test [15] it was 88.2%; in test [16], 98.5%.
On to `CCN(CC)CCNCC(=O)Oc1ccc(/C=C/C(=O)CC(=O)/C=C/c2ccc(OC(=O)CNCCN(CC)CC)c(OC)c2)cc1OC`, for which the growth in [1] is 14.4%; in [2] it was -80.7% (active); in [3], -8.49% (active); in test [4], 22%; in [5], 14.4%; in test [6] it was -13.7% (active). Also, the growth in test [7] is 15.4%; in test [8], -66.5% (active); in [9], 14.5%; in [10] it was 10.7%; in test [18], 5.1% (active); in test [11] it was 4.14% (active). In addition, the growth in test [13] was 50.3%; in [14], 16.8%; in [15] it was 22%; in test [16], 51%; in test [19], -30.5% (active); in test [17], 0.439% (active).
For the compound `COc1cccc(CCN2C(=O)CCC3=C2CCC3=O)c1`, the growth in [1] was 108%; in test [2], 106%; in test [3] it was 84.4%; in test [4], 102%; in test [5], 93.5%; in [6], 98.2%. For the same compound, the growth in [7] is 97.8%; in test [8], 97.9%; in test [9], 111%; in test [10], 145%; in test [11], 99.4%; in test [12] it was 85.7%. The growth in [13] was 107%; in test [14], 99.8%; in test [15], 98%; in [16] it was 114%; in [17] it was 105%.
In the case of `Cc1ccc(C2=Nc3c(ccc4c(C)c(C)c(=O)oc34)OC2)cc1`, the growth was 94.4% in test [1]; 102% in test [2]; 95.7% in [3]; 101% in [4]; 88.9% in [5]; 101% in [6]. The growth was 107% in test [7]; 94.5% in [8]; 110% in test [9]; 95.8% in test [10]; 82.6% in [12]; 108% in test [13]. The growth in test [14] is 99.1%; in test [15], 92.2%; in test [16], 110%; in test [17] it was 101%.

For the origin of these results see PubChem BioAssay (NCI).
